Assay results: PubChem BioAssay (NCI)
Values joined by “and” are separate entries in the source; they are usually repeats but may differ in a detail not shown here. Equal entries are not always repeated. Compounds without any hit were thinned out: in the full panel of roughly 83,000, 20% have a hit.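 For each line, cells grew in 96-well plates with the test compound present at a single concentration for 48 hours.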 Unmarked numbers belong to inactive results. Active and inactive are the calls of the source. The calls were made as follows: active = growth percent below 10; inactive = the rest.

system: MDA-MB-468 breast; assay: NCI-60 one-dose screen, 48 h (100 = growth as untreated, 0 = no growth, -100 = all killed); conditions: 10 µM unless noted

Q: Which growth does the source give for `COC(=O)[C@H]1CCCN1C(=O)[C@H]1CCCN1C(=O)[C@@H](Cc1c[nH]c2ccccc12)NC(=S)Nc1cc(C(F)(F)F)cc(C(F)(F)F)c1` here?
A: 21%

Q: `CCCCn1c(=O)[nH]c(N)c(C(c2ccc(Cl)cc2)c2c(N)[nH]c(=O)n(CCCC)c2=O)c1=O` was tested. Which growth did it give?
A: 10.1%

Q: `O=c1cc(-c2ccccc2)oc2cc(OCc3cn(Cc4ccc(F)cc4)nn3)cc(OCc3cn(Cc4ccc(F)cc4)nn3)c12` was tested. Which growth did it give?
A: 38.7%

Q: With `COc1cccc(N2CCN(c3ncnc4c3[nH]c3ccc(F)cc34)C[C@@H]2C)c1` as the molecule, how does the growth read?
A: -12.5% (active)

Q: With `COc1cc(C2NC(c3cc(OC)c(OC)c(OC)c3)C(C#N)(C#N)C2(C#N)C#N)cc(OC)c1OC` (stereo not given) as the molecule, how does the growth read?
A: 93.2%

Q: `C=CC(=O)N1CCC[C@@H](n2nc(-c3ccc(Oc4ccccc4)cc3)c3c(N)ncnc32)C1` was tested. Which growth did it give?
A: -17.5% (active)

Q: Which growth does the source give for `CCCCCC/C=C\CCCCCCCCCc1cc(O)cc(OC)c1O` here?
A: -54.1% (active)

Q: With `COc1ccc2c(c1)[nH]c(=O)c1c3cccnc3cn21` as the molecule, how does the growth read?
A: 6.19% (active)

Q: With `N[C@H]1CN(C(=O)c2cc3cc(Br)c(F)c(F)c3[nH]2)C[C@@H]1O` as the molecule, how does the growth read?
A: 106%

Q: `Cn1cc(-c2csc(-c3cn(C)c4ncccc34)n2)c2cccnc21` was tested. Which growth did it give?
A: -10.8% (active)

Q: `COC(=O)C1=NNC(=S)N(c2cc(C)[nH]n2)C(=O)C1` was tested. Which growth did it give?
A: 108%

Q: `Cc1ccc(C(=O)N(CCCN)[C@@H](c2nc3cc(Cl)ccc3c(=O)n2Cc2ccccc2)C(C)C)cc1` was tested. Which growth did it give?
A: -84.4% (active)

Q: `O=[N+]([O-])c1cccc(-c2nc3sccn3c2-c2ccnc(NCCCNS(=O)(=O)c3ccc(C(F)(F)F)cc3)n2)c1` was tested. Which growth did it give?
A: 22.8%

Q: How did the growth turn out when `CC(=O)c1cccc(O)c1` was run?
A: 110%

Q: Which growth does the source give for `CC1CCc2cc(F)cc3c(=O)c(C(=O)O)cn1c23` (stereo not given) here?
A: 109%

Q: For `c1ccc(-c2nc(N3CCNCC3)c3nc(-c4ccccc4)oc3n2)cc1`, which growth is on record?
A: -37.2% (active)

Q: How did the growth turn out when `COc1ccc(/C=N/NC(=O)c2[nH]c3ccc(Br)cc3c2-c2ccccc2)o1` was run?
A: 13%

Q: For `CC(C)(C)c1ccc(/C=C/C(=O)Nc2ccc(O)cc2)cc1`, which growth is on record?
A: 92.2%

Q: How did the growth turn out when `O=C1/C(=C/c2ccc(OCc3ccccc3)cc2)Oc2cc(OCCN3CCCCC3)ccc21` was run?
A: 48.3%

Q: How did the growth turn out when `CSc1nc(N)c2c(n1)NC(c1ccccc1)C1CCc3ccccc3C1=N2` (stereo not given) was run?
A: 76.4%

Q: Which growth does the source give for `CC(C)=CC[C@@H]1CC2(CC=C(C)C)C(=O)C(OC3(C(=O)c4ccccc4)C(=O)C4(CC=C(C)C)C[C@@H](CC=C(C)C)C(C)(C)C(CC=C(C)C)(C4=O)C3=O)(C(=O)c3ccccc3)C(=O)C(CC=C(C)C)(C2=O)C1(C)C` (stereo not given in full) here?
A: -6.87% (active)

Q: With `CCN(CC)CCCOC(=O)Nc1ccccc1Cl` as the molecule, how does the growth read?
A: 107%

Q: With `O=C(O)c1ccccc1Oc1cc(-c2ccco2)nc(OCCBr)n1` as the molecule, how does the growth read?
A: 119%

Q: For `CCCCCCCCCc1cc[n+](CC(=O)c2ccc([N+](=O)[O-])cc2)cc1`, which growth is on record?
A: -18.6% (active)

Q: For `COc1ccc(Br)c(/C=C2\SC(=Nc3ccc(O)cc3)NC2=O)c1`, which growth is on record?
A: 85%

Q: How did the growth turn out when `CN1CCN(c2ccc(/C=C/C(=O)c3ccc(O)cc3)cc2)CC1` was run?
A: 89.5%

Q: With `Cn1cc(Nc2nccc(-c3ccc(N4CCCC4)c(C#N)c3)n2)cn1` as the molecule, how does the growth read?
A: 61.8%

Q: `O=C(O)C(O)c1ccccc1` (stereo not given) was tested. Which growth did it give?
A: 100%

Q: For `COc1ccc(C2CC(c3ccccc3)=NN2C(=O)c2cc(OC)c(OC)c(OC)c2)cc1O` (stereo not given), which growth is on record?
A: 41.3%

Q: With `C=C1C(=O)O[C@H]2[C@H]1CCC(/C=N/c1ncc(Br)cc1N)=C\CC[C@@]1(C)O[C@@H]21` as the molecule, how does the growth read?
A: -51% (active)

Q: With `O=C(c1ccc(Br)cc1)C(Br)C(c1ccc(Cl)cc1)C(c1ccccc1)[N+](=O)[O-]` (stereo not given) as the molecule, how does the growth read?
A: 80.7%

Q: For `Oc1ccc(/C=N/Nc2nc3ccccc3s2)c(O)c1`, which growth is on record?
A: 20.2%

Q: Which growth does the source give for `COC(=O)CCC1=C(C)C(C)=N/C1=C\c1[nH]c(-c2ccc[nH]2)cc1OC` here?
A: 35%

Q: For `C#CCN(C)Cc1ccccc1`, which growth is on record?
A: 96.1% and 122%

Q: Which growth does the source give for `COc1cc(C(=O)/C=C/c2c(-c3cccs3)nc3ccccn23)cc(OC)c1OC` here?
A: -30.4% (active)

Q: How did the growth turn out when `CCCCn1cnc2c(Sc3c([N+](=O)[O-])ncn3C)nc(N)nc21` was run?
A: 96.9%

Q: With `CC(CCC(=O)O)(NC(=O)c1ccc([N+](=O)[O-])cc1)C(=O)O` (stereo not given) as the molecule, how does the growth read?
A: 112%

Q: How did the growth turn out when `CCCn1cnc2c(c1=N)C(c1ccc(F)cc1)c1sc3c(C)cccc3c1O2` (stereo not given) was run?
A: -26.7% (active)

Q: Which growth does the source give for `Oc1c(CNCCNCc2cc(Cl)cc(Cc3ccccc3)c2O)cc(Cl)cc1Cc1ccccc1` here?
A: 24.2%

Q: How did the growth turn out when `CN1CCN(CCCOc2ccc3nc(Nc4ccc(C(F)(F)F)c(Cl)c4)ccc3c2)CC1` was run?
A: 30%
